Source: PubChem BioAssay (Tox21)
Records with an inconclusive call do not appear. A call without a number means that no potency is given here. A number with no mark means an inactive call. The source made the active and inactive calls. Unless noted, calls come from the whole dose curve; as a rule, active = well fitted curve in the direction sought with a large enough effect in the repeat runs; inconclusive = weak or mixed curves; inactive = no such curve, though single readings can be large; an effect the other way counts as inactive or inconclusive.

How the values were obtained:
[1] = qHTS assay to identify small molecule agonists of the vitamin D receptor (VDR) signaling pathway - cell viability counter screen (AID 743224); note: nearly all actives have a fitted effect of over 50% in size; note: potency is the fitted concentration of half-maximal effect; for activity change, negative = cytotoxicity: series mostly up to about 63 µM
Method in brief: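 Here cell health was gauged by luminescent ATP detection (CellTiter-Glo, 30 min RT) in VDR-bla cells that had been incubated with test compounds for 16 h at 37C and 5% CO2.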

[2] = qHTS assay to identify small molecule antagonists of the vitamin D receptor (VDR) signaling pathway - cell viability counter screen (AID 743225); note: nearly all actives have a fitted effect of over 50% in size; note: potency is the fitted concentration of half-maximal effect
Method in brief: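 Cytotoxicity counter screen read by CellTiter-Glo luminescence (30 min, room temperature) in the same wells as the VDR-bla antagonist readout. HEK 293T VDR-UAS-bla cells had 16 h at 37C with compound and 3 nM (final) 1-alpha,25-dihydroxyvitamin D3, then 2 h with FRET substrate.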

[3] = qHTS assay to identify small molecule agonists of the endoplasmic reticulum stress response signaling pathway (AID 1159516; active = well fitted activation curve with a large enough effect in the signal ratio in the repeat runs, not every such curve was filed as active; the % refers to the signal ratio)
Method in brief: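 Reporter HeLa cells (ESRE-beta-lactamase) underwent 5 hr compound incubation at 37 C and 5% CO2 in quantitative HTS format. Detection followed 2 hr of FRET substrate loading at room temperature.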

[4] = qHTS assay to identify small molecule agonists of the endoplasmic reticulum stress response signaling pathway - cell viability counter screen (AID 1159517; calls by dose curve;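 note: HeLa cells carrying an ER stress response element beta-lactamase reporter; series mostly up to about 61 µM; nearly all actives have a fitted effect of over 50% in size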)
Method in brief: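 HeLa cells carrying an ESRE-driven beta-lactamase reporter receive compound for 5 hr at 37 C. Cell viability is then gauged with CellTiter-Glo by luminescence, 30 min at room temperature.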

[5] = qHTS assay to identify small molecule antagonists of the retinoid-related orphan receptor gamma (ROR-gamma) signaling pathway - cell viability counter screen (AID 1159520); note: nearly all actives have a fitted effect of over 50% in size; note: potency is the fitted concentration of half-maximal effect
Method in brief: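 Cytotoxicity was read from cellular ATP (CellTiter-Glo luminescence) after 16 hr at 37 C with 1 uM doxycycline induction. The inducer was added 2 hr after compound transfer to Tet-on ROR gamma CHO cells.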

[6] = biological target: Nuclear receptor ROR-gamma (Homo sapiens) (UniProt P51449); test: qHTS assay to identify small molecule antagonists of the retinoid-related orphan receptor gamma (ROR-gamma) signaling pathway (AID 1159521; note: nearly all actives have a fitted effect of over 50% in size; note: potency is the fitted concentration of half-maximal effect; for activity change, negative = inhibition: top concentration of the series differs between compounds)
Method in brief: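 Antagonist read-out: drop in luminescence (ONE-Glo) from an RORE-LUC reporter in CHO cells with doxycycline-inducible ROR-gamma; 2 hr compound pretreatment, 1 uM doxycycline, 16 hr incubation at 37 C.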

[7] = qHTS assay to identify small molecule agonists of the AP-1 signaling pathway - cell viability counter screen (AID 1159525; calls by dose curve; note: nearly all actives have a fitted effect of over 55% in size; note: potency is the fitted concentration of half-maximal effect)
Method in brief: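 Luminescent ATP readout (Cell Titer Glo, 30 min RT), normalised to DMSO and tetra n-octyl ammonium bromide controls. Cells were ME-180 AP-1-bla in 0.5% dialyzed FBS Opti-MEM, with a 5 h, 37 °C compound exposure.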

[8] = qHTS assay to identify small molecule agonists of the AP-1 signaling pathway (AID 1159526; calls by dose curve; note: potency is the fitted concentration of half-maximal effect)
[9] = qHTS assay to identify small molecule agonists of the RXR signaling pathway - cell viability counter screen (AID 1159529); note: nearly all actives have a fitted effect of over 50% in size; note: potency is the fitted concentration of half-maximal effect; for activity change, negative = cytotoxicity: series mostly up to about 77 µM
Method in brief: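 CellTiter-Glo luminescence gave viability in the wells also read for beta-lactamase. Cells (RXR-alpha-UAS-bla HEK 293T, 2% charcoal-stripped FBS medium) had 5 hr plating, then 16 hr compound exposure at 37 C; tetraoctyl ammonium bromide served as positive control.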

[10] = biological target: Retinoic acid receptor RXR-alpha (Homo sapiens) (UniProt P19793); test: qHTS assay to identify small molecule agonists of the RXR signaling pathway (AID 1159527; calls by dose curve; note: nearly all actives have a fitted effect of over 35% in size)
Chain of Retinoic acid receptor RXR-alpha (Homo sapiens) (P19793 whole entry, looked up): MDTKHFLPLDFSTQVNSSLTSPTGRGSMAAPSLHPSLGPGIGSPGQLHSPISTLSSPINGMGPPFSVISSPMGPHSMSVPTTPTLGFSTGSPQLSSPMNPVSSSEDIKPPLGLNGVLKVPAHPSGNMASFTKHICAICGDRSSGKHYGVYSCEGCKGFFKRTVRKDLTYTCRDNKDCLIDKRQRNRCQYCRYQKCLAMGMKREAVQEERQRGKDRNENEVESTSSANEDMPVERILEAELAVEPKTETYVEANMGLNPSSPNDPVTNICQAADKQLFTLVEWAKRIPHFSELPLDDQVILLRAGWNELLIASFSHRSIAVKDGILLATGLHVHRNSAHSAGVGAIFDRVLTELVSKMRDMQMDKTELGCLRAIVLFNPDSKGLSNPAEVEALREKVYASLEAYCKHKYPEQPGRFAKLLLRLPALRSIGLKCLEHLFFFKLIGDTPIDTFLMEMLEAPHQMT
Method in brief: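 Agonist-mode beta-lactamase reporter assay: HEK 293T RXR-alpha-UAS-bla cells treated 16 hr at 37 C with compounds, 9-cis retinoic acid as positive control. LiveBLAzer FRET substrate, 405 nm excitation, 460/530 nm emission.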

CC1(C)C(=O)N(Br)C(=O)N1Br
Potency [1]: inactive
Potency [2]: inactive
Potency [3]: inactive
Potency [4]: inactive
Potency [5]: inactive
Potency [6]: inactive
Potency [7]: inactive
Potency [8]: inactive
Potency [9]: inactive

CCN(CC)CCSC(=O)C(c1ccccc1)c1ccccc1
Potency [1]: inactive
Potency [2]: inactive
Potency [3]: inactive
Potency [4]: inactive
Potency [6]: inactive
Potency [7]: inactive
Potency [9]: inactive

CC(C(O)c1ccccc1)N(C)CCOC(c1ccccc1)c1ccccc1 (centres undefined)
Potency [3]: inactive
Potency [4]: inactive

O=C1Nc2ccc(Cl)cc2[C@@](C#CC2CC2)(C(F)(F)F)O1
Potency [1]: inactive
Potency [3]: inactive
Potency [4]: inactive
Potency [5]: 29.8 µM (active)
Potency [6]: inactive

CCCCCCCC/C=C\CCCCCCCC(=O)NCc1ccc(O)c(OC)c1
Potency [1]: 33.5 µM (active)
Potency [2]: 21.3 µM (active)
Potency [3]: inactive
Potency [4]: inactive
Potency [5]: inactive
Potency [6]: inactive
Potency [7]: inactive
Potency [10]: inactive
Potency [9]: inactive

O=C1NC2CCCCN2C12CCN(CCCN1c3ccccc3CCc3ccc(Cl)cc31)CC2 (centres undefined)
Potency [1]: inactive
Potency [2]: 23.9 µM (active)
Potency [3]: inactive
Potency [4]: inactive
Potency [6]: 23.7 µM (active)
Potency [9]: 21.3 µM (active)

O=C(O)CCCCCCC(=O)O
Potency [1]: inactive
Potency [2]: inactive
Potency [3]: inactive
Potency [4]: inactive
Potency [5]: inactive
Potency [6]: inactive
Potency [7]: inactive
Potency [8]: inactive
Potency [10]: inactive
Potency [9]: inactive

c1cc(OCC2CO2)cc(OCC2CO2)c1 (centres undefined)
Potency [2]: inactive
Potency [3]: inactive
Potency [4]: inactive
Potency [5]: inactive
Potency [6]: 48.2 µM (active)
Potency [7]: inactive
Potency [9]: 48.6 µM (active)

CNC(=S)NN
Potency [1]: 5.49 µM (active)
Potency [3]: inactive
Potency [4]: inactive
Potency [5]: inactive
Potency [6]: 27.3 µM (active)
Potency [7]: inactive

O=C(Oc1ccccc1)c1cccc(C(=O)Oc2ccccc2)c1
Potency [1]: inactive
Potency [3]: inactive
Potency [5]: inactive
Potency [6]: inactive
Potency [7]: inactive

Cc1c(C(=O)O)cccc1[N+](=O)[O-]
Potency [2]: inactive
Potency [3]: inactive
Potency [4]: inactive
Potency [7]: inactive

CCCCNc1c(C(=O)OCC)c(C)nc2c1cnn2CC
Potency [1]: inactive
Potency [2]: inactive
Potency [3]: inactive
Potency [5]: inactive
Potency [6]: inactive
Potency [7]: inactive
Potency [8]: inactive
Potency [9]: inactive

CN(C)CCCN1c2ccccc2Sc2ccc(C(F)(F)F)cc21
Potency [3]: inactive
Potency [5]: inactive
Potency [7]: inactive
Potency [8]: 16.9 µM (active)

CCc1ccc(O)c(C(C)(C)C)c1
Potency [2]: 38.9 µM (active)
Potency [3]: inactive
Potency [5]: inactive
Potency [6]: inactive
Potency [10]: inactive

Nc1ncnc2c1ncn2[C@@H]1O[C@H](COP(=O)(O)O)[C@@H](O)[C@H]1O
Potency [1]: 10.6 µM (active)
Potency [2]: 10.7 µM (active)
Potency [3]: inactive
Potency [5]: inactive
Potency [6]: inactive
Potency [7]: inactive
Potency [10]: inactive

C=C[C@](C)(O)CC[C@@H]1[C@@]2(C)CCCC(C)(C)[C@@H]2CC[C@@]1(C)O
Potency [1]: 43.6 µM (active)
Potency [2]: 43.6 µM (active)
Potency [3]: inactive
Potency [4]: inactive
Potency [7]: 24.5 µM (active)
Potency [9]: 43.6 µM (active)

Cc1ccc(N)cc1O
Potency [3]: inactive
Potency [5]: inactive
Potency [6]: inactive
Potency [7]: 38.9 µM (active)

C=CC(=C)CCC=C(C)C
Potency [1]: 54.9 µM (active)
Potency [2]: inactive
Potency [3]: inactive
Potency [5]: inactive
Potency [7]: inactive
Potency [9]: inactive

CCCCCCCCCCCC(=O)N(CC)CC
Potency [1]: inactive
Potency [2]: inactive
Potency [3]: inactive
Potency [5]: inactive
Potency [6]: inactive
Potency [7]: inactive
Potency [9]: inactive

CCC(=O)OCCc1ccccc1
Potency [1]: 41.8 µM (active)
Potency [2]: inactive
Potency [3]: inactive
Potency [5]: inactive
Potency [7]: inactive
Potency [9]: inactive

CCN1CCN(c2cc(-c3ccc(F)cc3)c3c(n2)CCCCCC3)CC1
Potency [1]: inactive
Potency [2]: inactive
Potency [3]: inactive
activity, negative = cytotoxicity [5]: -5.78% [at 19 µM]
activity change, negative = inhibition [6]: -6.23% [at 19 µM]
viability change, negative = cytotoxic [7]: 3.9% [at 15.8 µM]
activation [8]: 6.74% [at 15.8 µM]
activity change, negative = cytotoxicity [9]: -22.5% [at 15.8 µM]

COCC(=O)O[C@]1(CCN(C)CCCc2nc3ccccc3[nH]2)CCc2cc(F)ccc2[C@@H]1C(C)C
Potency [1]: 26.6 µM (active)
Potency [2]: 21.3 µM (active)
Potency [3]: inactive
Potency [5]: 29.8 µM (active)
Potency [6]: 26.6 µM (active)
Potency [7]: inactive
Potency [9]: 15.1 µM (active)

O=Cc1ccc(F)cc1
Potency [1]: inactive
Potency [2]: inactive
Potency [3]: inactive
Potency [5]: inactive
Potency [6]: inactive
Potency [8]: inactive
Potency [9]: inactive

CCN(CC)CCOC(=O)C1(C2CCCCC2)CCCCC1
Potency [1]: inactive
Potency [2]: inactive
Potency [3]: inactive
Potency [4]: inactive
Potency [9]: 12 µM (active)

CC(=O)Oc1ccc(C2(c3ccc(OC(C)=O)cc3)Oc3ccccc3NC2=O)cc1
Potency [1]: inactive
Potency [2]: inactive
Potency [3]: inactive
Potency [5]: inactive
Potency [6]: 26.6 µM (active)
Potency [8]: inactive
Potency [9]: inactive

O=C1OC(=O)c2cccc3cccc1c23
Potency [1]: inactive
Potency [2]: inactive
Potency [3]: inactive
Potency [5]: inactive
Potency [6]: inactive
Potency [7]: inactive
Potency [10]: inactive
Potency [9]: inactive

CC(C)OC(=O)c1cc(C(=O)OC(C)C)cc([N+](=O)[O-])c1
Potency [1]: inactive
Potency [3]: inactive
Potency [5]: inactive
Potency [7]: inactive
